According to PubChem BioAssay (Tox21):
Records with an inconclusive call do not appear. Active and inactive are the calls of the source. Unless noted, the call rests on the fitted dose curve; in most records, active means well fitted curve in the direction sought with a large enough effect in the repeat runs; inconclusive means weak or mixed curves; inactive means no such curve, though single readings can be large; an effect the other way counts as inactive or inconclusive.

Columns and labels:
[1] = Caspase-3/7 induction in HepG2 cells by small molecules, qHTS assay (AID 1346978); further: nearly all actives have a fitted effect of over 15% in size
Procedure, shortened: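 Caspase-3/7 induction was measured by Caspase-Glo 3/7 luminescence (30 min, room temperature) after a 17 hr compound exposure of wild-type HepG2 cells seeded at 2,000 per well and pre-incubated 5 hr.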

[2] = Caspase-3/7 induction in CHO-K1 cells by small molecules, qHTS cell viability counter screen (AID 1346979); further: nearly all actives have a fitted effect of over 35% in size; further: potency means the concentration at half of the fitted maximal effect
Procedure, shortened: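 CellTiter-Fluor viability check, qHTS format: wild-type CHO-K1, 16hr compound treatment, 1hr reagent incubation, fluorescence read.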

[3] = Caspase-3/7 induction in CHO-K1 cells by small molecules, qHTS assay (AID 1346980); further: nearly all actives have a fitted effect of over 15% in size
Procedure, shortened: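 Luminescent Caspase-Glo 3/7 read (30min, room temperature) quantified apoptosis induction. Cells were wild-type CHO-K1, treated with compound for 17hr at 37 C and 5% CO2.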

[4] = Caspase-3/7 induction in HepG2 cells by small molecules, qHTS cell viability counter screen (AID 1346981); further: series mostly up to about 92 µM; nearly all actives have a fitted effect of over 30% in size
Procedure, shortened: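 HepG2, WT, 2,000 cells/well; 5 hr pre-incubation 37 C/5% CO2; compound pin-transferred from DMSO; 16 hr exposure; CellTiter-Fluor, 1 hr; fluorescence read.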

[5] = biological target: Nuclear receptor subfamily 1 group I member 2 (Homo sapiens) (UniProt O75469); test: Human pregnane X receptor (PXR) small molecule agonists, qHTS assay (AID 1346982); further: nearly all actives have a fitted effect of over 35% in size; further: potency means the concentration at half of the fitted maximal effect
Procedure, shortened: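 Luciferase signal from ONE-Glo (30 min, room temperature) measured activation of hPXR-driven CYP3A4 reporter expression in PXR-Luc HepG2 cells treated with compounds for 24 hr at 37 C.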

[6] = biological target: Acetylcholinesterase (Homo sapiens) (UniProt P22303); test: Acetylcholinesterase (AChE) small molecule antagonists: enzyme-based qHTS assay (AID 1347397; calls by dose curve; further: nearly all actives have a fitted effect of over 55% in size); conditions: Potency: AChE enzyme activity inhibition; outcome: AChE enzyme activity inhibition
Procedure, shortened: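 rhAChE 50 mU/mL (dispensed) + cpd or DMSO, 30 min RT; add DTNB/acetylthiocholine cocktail, 10 min RT; colorimetric thiocholine readout. qHTS, 1536-well format.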

[7] = biological target: Acetylcholinesterase (Homo sapiens) (UniProt P22303); test: Acetylcholinesterase (AChE) small molecule antagonists: fluorescence cell-based qHTS assay (AID 1347398; calls by dose curve; further: nearly all actives have a fitted effect of over 50% in size); conditions: Potency: AChE activity; outcome: AChE activity
Procedure, shortened: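 Read-out is Thiolite Green fluorescence at Ex/Em = 490/520 nm, formed by reaction with thiocholine released when cellular AChE in SH-SY5Y cells hydrolyzes acetylthiocholine. Compounds were preincubated 30 min at 37 C before substrate.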

[8] = biological target: Acetylcholinesterase (Homo sapiens) (UniProt P22303); test: Acetylcholinesterase (AChE) small molecule antagonists: colormetric cell-based qHTS assay (AID 1347395; calls by dose curve; further: nearly all actives have a fitted effect of over 30% in size)
Procedure, shortened: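 AChE inhibition read colorimetrically via DTNB–thiocholine in SH-SY5Y cells. Compound 30 min, substrate 90 min, both 37 C.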

[9] = biological target: Nuclear receptor subfamily 1 group I member 2 (Homo sapiens) (UniProt O75469); test: CYP3A4 induction through human pregnane X receptor (PXR) by small molecules, qHTS assay (AID 1346984); further: nearly all actives have a fitted effect of over 40% in size
Procedure, shortened: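 Luminescence readout: luciferase signal after One-Glo (30 min, room temperature), following 3 h at 37C with 3uM final Luciferin-IPA P450 substrate. Cells were DPX-2 (HepG2, PXR/CYP3A4-luc co-transfected) dosed for 24 h.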

[10] = biological target: Nuclear receptor subfamily 1 group I member 2 (Homo sapiens) (UniProt O75469); test: Human pregnane X receptor (PXR) activation by small molecules, qHTS assay (AID 1346985); further: nearly all actives have a fitted effect of over 40% in size
Procedure, shortened: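 DPX-2 cells (HepG2 co-transfected with a PXR response element and a CYP3A4-promoter luciferase construct) were seeded at 2,000 per well, rested 5 hr at 37C, then exposed to DMSO-dissolved compounds for 24 hr. Activation was read as luciferase luminescence.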

Measured: Potency

Chain of Nuclear receptor subfamily 1 group I member 2 (Homo sapiens) (O75469 whole entry, looked up): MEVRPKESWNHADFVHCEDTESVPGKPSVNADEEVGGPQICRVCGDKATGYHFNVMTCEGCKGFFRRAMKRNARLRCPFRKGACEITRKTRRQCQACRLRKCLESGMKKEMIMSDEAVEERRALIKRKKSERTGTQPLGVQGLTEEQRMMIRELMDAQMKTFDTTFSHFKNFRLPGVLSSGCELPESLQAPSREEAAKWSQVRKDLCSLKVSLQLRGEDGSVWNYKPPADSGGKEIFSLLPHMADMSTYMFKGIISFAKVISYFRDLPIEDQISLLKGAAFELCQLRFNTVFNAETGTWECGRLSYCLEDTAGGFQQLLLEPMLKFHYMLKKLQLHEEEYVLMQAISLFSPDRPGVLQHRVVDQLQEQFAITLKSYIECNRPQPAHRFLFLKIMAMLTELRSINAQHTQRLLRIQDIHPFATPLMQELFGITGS
Chain of Acetylcholinesterase (Homo sapiens) (P22303 whole entry, looked up): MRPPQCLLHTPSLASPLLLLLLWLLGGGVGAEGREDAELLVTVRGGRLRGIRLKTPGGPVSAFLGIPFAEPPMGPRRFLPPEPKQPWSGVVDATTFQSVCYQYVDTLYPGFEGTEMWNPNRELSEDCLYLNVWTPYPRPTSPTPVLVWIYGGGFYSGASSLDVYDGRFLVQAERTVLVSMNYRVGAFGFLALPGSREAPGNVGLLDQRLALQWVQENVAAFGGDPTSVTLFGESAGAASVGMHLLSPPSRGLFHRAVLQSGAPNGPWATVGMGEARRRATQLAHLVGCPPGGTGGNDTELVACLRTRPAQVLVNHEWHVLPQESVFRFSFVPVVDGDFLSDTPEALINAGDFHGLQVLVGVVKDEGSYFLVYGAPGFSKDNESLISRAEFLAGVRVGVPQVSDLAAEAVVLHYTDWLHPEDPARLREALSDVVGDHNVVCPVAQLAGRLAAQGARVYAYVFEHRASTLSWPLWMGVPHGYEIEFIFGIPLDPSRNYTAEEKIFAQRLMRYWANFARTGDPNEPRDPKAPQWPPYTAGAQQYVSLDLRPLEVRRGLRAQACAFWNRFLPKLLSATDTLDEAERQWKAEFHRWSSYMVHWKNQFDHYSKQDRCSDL

O=C(N[C@H]1CN2CCC1CC2)c1ccc2c(c1)OCCO2
inactive: [1] | [2] | [3] | [4] | [5] | [6]

O=C(Cc1ccccc1)OCCc1ccccc1
not listed: [8] | [9] | [10]
inactive: all other assays above

COCc1cnc(C2=NC(C)(C(C)C)C(=O)N2)c(C(=O)O)c1 (centres undefined)
not listed: [9] | [10]
inactive: all other assays above

CCOP(=O)(O)C(N)=O
not listed: [9] | [10]
inactive: all other assays above

CC(O)CN1CCN(CC(=O)[O-])CCN(CC(=O)[O-])CCN(CC(=O)[O-])CC1.[Gd+3] (centres undefined)
inactive: [1] | [2] | [3] | [4] | [5] | [6]

O=C(O)C(F)(F)C(F)(F)C(F)(F)C(F)(F)C(F)(F)C(F)(F)C(F)(F)C(F)(F)F
active: [5] 21.7 µM
not listed: [9] | [10]
inactive: all other assays above

CCCCC1C(=O)NC(=O)N(C2CCCCC2)C1=O (centres undefined)
not listed: [5] | [9] | [10]
inactive: all other assays above

CN[C@@H](C)[C@H](O)c1ccccc1
not listed: [5] | [7]
inactive: all other assays above

C#C[C@]1(O)CC[C@H]2[C@@H]3CCC4=CC(=O)CCC4=C3C=C[C@@]21CC
active: [2] 26.6 µM
inactive: [1] | [3] | [4] | [8] | [6]
